Compound activity (PubChem)
Sampled rows, rich in hits. Any-hit rate of the full collection: about 4%.
NALP1 inh: NALP1 inhibition | S. cerevisiae NALP1/ASC/caspase-1 growth, X-gal OD620, 72 h | inhibition, % at 10 µM | 280,000 compounds, 0.61% hits | AID 2071; in the data active = inhibition mostly above about 24%, no sharp cut-off; inactive = mostly below about 32%
tim10-1 inh: inhibits growth of tim10-1 mutant yeast; S. cerevisiae tim10-1 ts strain growth, BacTiter-Glo, 24 h; inhibition, % at 20 µM; 330,000 compounds, 2.2% hits; AID 463190;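 active = inhibition of at least 40%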;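 also: mutant grown at 25 °C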
tim23-1 inh: growth inhibitors of tim23-1 mutant yeast. inhibition, % at 20 µM. 330,000 compounds, 1.3% hits. S. cerevisiae tim23-1 growth, BacTiter-Glo luminescence, 24 h;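 active = growth inhibition of the mutant yeast at or above 50%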;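 also: temperature-sensitive mutant grown at 25 °C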
NALP3 yeast inh: inhibitors of NALP3 inflammasome in yeast. Yeast reconstituted NLRP3/ASC/caspase-1, beta-gal luminescence, 24 h. AID 2825. inhibition, % at 10 µM. 330,000 compounds, 0.39% hits;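 active = inhibition of 50% or more; inactive = inhibition below 50%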
TIM10 inh: TIM10 yeast growth inhibition | S. cerevisiae TIM10 strain growth, BacTiter-Glo luminescence, 24 h | inhibition, % at 10 µM | 330,000 compounds, 1.4% hits | AID 463195;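 active = inhibition of 40% or more at the single tested concentration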;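 also: wild-type TIM10 isogenic control strain grown at permissive 25 °C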
tim10-1 conf: confirmation of tim10-1 mutant yeast growth inhibitors. shares compounds with tim10-1 inh. inhibition, % at 20 µM. S. cerevisiae tim10-1 ts strain growth, BacTiter-Glo, 24 h. 7,400 compounds, 56% hits;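 active = inhibition of yeast growth at or above a set limit in either of two repeat tests at 20 µM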;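 also: tim10-1 mutant grown at permissive 25 °C to find synthetic lethal compounds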
tim10 confirm: TIM10 yeast growth inhibition, confirmed. S. cerevisiae tim10 strain growth, BacTiter-Glo luminescence, 24 h. AID 463215. 4,600 compounds, 63% hits. shares compounds with TIM10 inh. inhibition, % at 10 µM;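 active = inhibition of yeast growth at or above a set limit in either of two replicates at 10 µM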; also: this counterscreen used the strain with wild-type TIM10
tim23-1 confirm: tim23-1 yeast growth inhibition, confirmed. shares compounds with tim23-1 inh. S. cerevisiae tim23-1 growth, BacTiter-Glo luminescence, 24 h. inhibition, % at 20 µM. 4,400 compounds, 83% hits. AID 463218;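 active = inhibition above about 39% in either of two replicate wells at 20 µM, limit read from the data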;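 also: temperature-sensitive tim23-1 mutant grown at 25 °C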
Each line names hits and unclear results; the compound was inactive in the other large screens (follow-up assays come after a bar, where shown).

COc1ccccc1C(=O)Nc1cc(Cl)ccc1O	none
COc1ccc(N(C(=O)Cn2nnc3ccccc32)C(C(=O)NCc2ccco2)c2ccncc2)cc1 (stereo not given)	none
Cc1ccc2nc(/C(C#N)=C/c3ccc(-c4ccccc4C(=O)O)o3)[nH]c2c1	none
C=CCN=Cc1sc2ccc(OCC)cc2c1O	none
COc1ccc2nc3oc(C(=O)N4CC(C)CC(C)C4)cc3cc2c1 (stereo not given)	tim10-1 inh 59, tim23-1 inh 54 | tim10-1 conf inactive | tim23-1 confirm 41
COc1ccc(NC(=O)c2ccco2)cc1NC(=O)c1ccc(Br)o1	tim10-1 inh 44, tim23-1 inh 55, TIM10 inh 76 | tim10-1 conf inactive | tim10 confirm 61 | tim23-1 confirm 74
O=C(NC1CCCCC1)c1ccc(CNc2nc(=S)[nH]c3ccccc23)cc1	none
Cc1cc(C)c2cc(C=O)c(Cl)nc2c1	tim10-1 inh 45, tim23-1 inh 67, TIM10 inh 51 | tim10-1 conf 40 | tim10 confirm 32 | tim23-1 confirm 78
Cc1c(C(=O)NCCCN2CCCC2=O)oc2ccc(S(=O)(=O)N3CCOCC3)cc12	none
c1ccc(Oc2nc(N3CCOCC3)nc(N3CCOCC3)n2)cc1	none
CCCN(CC1CC1)C(=S)NC(=O)c1cc(Br)ccc1Cl	tim10-1 inh 60, tim23-1 inh 57, TIM10 inh 52 (no result: NALP1 inh) | tim10-1 conf 37 | tim10 confirm 51 | tim23-1 confirm 52
CCOC(=O)c1c(C)oc2c1C(=O)c1ccccc1C2=O	tim10-1 inh 71.8, tim23-1 inh 78.9, TIM10 inh 72.5 | tim10-1 conf 73.6 | tim10 confirm 64.4 | tim23-1 confirm 93.9
Cc1cccc(-n2c(-c3csc4ccccc34)n[nH]c2=S)c1	tim10-1 inh 45, tim23-1 inh 51 | tim10-1 conf inactive | tim23-1 confirm 43
COc1cccc(-c2noc(C3CCCN(C(=O)Cc4ccccc4)C3)n2)c1 (stereo not given)	tim10-1 inh 40.0, TIM10 inh 40.8 | tim10-1 conf 35.5 | tim10 confirm inactive
Cn1cc([N+](=O)[O-])c(C(=O)Nc2sc3c(c2C#N)CCC3)n1	tim10-1 inh 45.2, tim23-1 inh 55.9 | tim10-1 conf 34.2 | tim23-1 confirm 48.5
Cc1nc(N2CCN(c3ccccc3O)CC2)c2c(-c3ccccc3)csc2n1	tim10-1 inh 42, tim23-1 inh 51 | tim10-1 conf 32 | tim23-1 confirm 48
COc1ccc(C(=O)NNC(=O)c2ccccn2)cc1	tim10-1 inh 51.8, tim23-1 inh 51.3 | tim10-1 conf 40.5 | tim23-1 confirm 42.1
CC(=O)c1cccc2c(O)c(C3=Nc4ccccc4C3=O)[nH]c12	tim10-1 inh 72.7, tim23-1 inh 88.3, TIM10 inh 63.2 | tim10-1 conf 56.8 | tim10 confirm inactive | tim23-1 confirm 89.6
Oc1cccc(Nc2nc(O)c(/C=C3\C=Nc4ccccc43)s2)c1	none
CCN1/C(=C/C(C)=C/c2sc3ccccc3[n+]2CC)Sc2ccccc21	tim10-1 inh 80, tim23-1 inh 82, TIM10 inh 79 | tim10-1 conf 76 | tim10 confirm 88 | tim23-1 confirm 82
O=[N+]([O-])c1cc(Cl)cc2c1nc(NCCO)c1ccccc12	tim10-1 inh 67, tim23-1 inh 55 | tim10-1 conf 50 | tim23-1 confirm 47
O=C(CCc1nnc(Cc2ccc3c(c2)OCO3)o1)NC(c1ccccn1)C(F)(F)F (stereo not given)	none
COCCCN1C(=O)N(c2ccc(F)cc2)C(=O)C1CC(=O)Nc1ccc(OC)cc1 (stereo not given)	none
COCCn1c(=NC(=O)CSCC(=O)N2CCOCC2)sc2cc(C)ccc21	none
CC1(C)Cc2ccccc2-c2nc3n(c(=O)c21)CCCS3	tim10-1 inh 42.1, tim23-1 inh 50.8 | tim10-1 conf 33.0 | tim23-1 confirm 59.8
CCN(CC)CCNC(=O)c1[nH]c2ccc(OCc3ccccc3)cc2c1C	none
